# Data from PubChem BioAssay AID743286 (National Center for Advancing Translational Sciences (NCATS), 2014).
# About 340 (31%) of roughly 1,100 compounds were called active. About 40% were inconclusive and are not listed. Calls follow the shape of the dose curve; as a rule, active = well fitted inhibition curve with a large enough effect; inconclusive = small, poorly fitted or top-dose-only effect; inactive = flat fitted curve, though single readings scatter. The list is a sample of the results.
# Target: Phosphatidylinositol 5-phosphate 4-kinase type-2 alpha (Homo sapiens) (UniProt P48426)
# Assay: qHTS for Inhibitors of PI5P4K: Confirmation in Primary Assay; also: nearly all actives have a fitted effect of over 65% in size
# Settings: PI5P4Kalpha enzyme, ADP-Glo luminescence, 60 min; series mostly up to 76.9 µM; activity change, negative = inhibition: at the top concentration
# Summary of the method: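 ADP-Glo luminescence end-point quantifies ADP from 60-min room-temperature turnover of PI5P by PI5P4Kα. ATP 5 µM final; buffer 0.038 M HEPES pH 7.4, 0.28 mM EGTA, 0.1% CHAPS, 5% DMSO.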
# % is scaled to controls: 0 for no effect and ±100 for the full control effect; potency is read from the fitted curve at half-maximal effect.
# Chain of Phosphatidylinositol 5-phosphate 4-kinase type-2 alpha (Homo sapiens) (P48426 whole entry, looked up): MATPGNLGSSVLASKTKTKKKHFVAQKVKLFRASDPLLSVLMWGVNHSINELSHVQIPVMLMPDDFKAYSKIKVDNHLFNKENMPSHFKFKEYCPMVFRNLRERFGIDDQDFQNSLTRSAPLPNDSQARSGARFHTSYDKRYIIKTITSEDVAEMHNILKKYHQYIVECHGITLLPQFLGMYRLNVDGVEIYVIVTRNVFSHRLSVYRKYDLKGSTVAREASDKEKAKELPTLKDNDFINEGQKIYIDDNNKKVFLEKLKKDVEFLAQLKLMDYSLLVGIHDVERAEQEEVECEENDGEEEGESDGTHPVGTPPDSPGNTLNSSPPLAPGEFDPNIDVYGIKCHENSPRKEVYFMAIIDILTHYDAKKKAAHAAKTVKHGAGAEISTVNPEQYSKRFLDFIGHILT
SMILES,"activity change, negative = inhibition",Potency
Cc1noc(C)c1CCC(=O)N1CCCC(CCC(=O)NCc2ccc(F)c(F)c2)C1 (configuration not stated),6.69% (inactive),
Cc1cc(C(=O)OCC(=O)Nc2c(F)cccc2F)c(C)n1-c1ccccc1,0.578% (inactive),
Cc1ccc(Nc2nc(C)c3c(n2)CC(C)CC3=O)c(C)c1 (configuration not stated),-0.0066% (inactive),
COc1cccc(N2CCN(C(=O)c3ccc(CS(=O)c4ccccc4C)o3)CC2)c1 (configuration not stated),1.63% (inactive),
Cc1cc(C)c(NC(=O)OCCN2CCOCC2)c(C)c1,-2.26% (inactive),
CCCCc1c(Cc2ccccc2)ncn1CCc1ccccc1OC,10.2% (inactive),
N#CC1=C2SCN(c3ccccc3)CN2C(=O)CC1c1c(Cl)cccc1Cl (configuration not stated),,22.4 µM (active)
O=C(OCc1nnc(-c2ccccc2)o1)c1ccc2ccccc2n1,-26.2% (inactive),
Cc1ccc([N+](=O)[O-])cc1Nc1nc(N2CCOCC2)nc(N2CCOCC2)n1,2.38% (inactive),
O=C(CCS(=O)(=O)c1ccc(Br)cc1)NCc1ccc(F)cc1,-6.2% (inactive),
O=C(NCCCN1CCOCC1)c1sc2cc([N+](=O)[O-])ccc2c1Cl,,14.1 µM (active)
COc1ccc(-c2cc(C(=O)Nc3ccccc3O)c3ccccc3n2)cc1,-1.85% (inactive),
CC1CCN(C(=O)c2ccc(COc3ccccc3Cl)o2)CC1,-1.87% (inactive),
COc1cccc2c1C(=O)C[C@]1(CCCC[C@@H]1C)O2,-0.193% (inactive),
NC(=O)C1CCN(CC(=O)Nc2ccc3c(c2)OCCO3)CC1,-1.63% (inactive),
COC(=O)C1CCN(C(=O)c2cc(-c3ccco3)nc3ccccc23)CC1,,3.98 µM (active)

SMILES,"activity change, negative = inhibition",Potency
CCOc1ccc(CCNS(=O)(=O)c2cn(C)cn2)cc1OCC,-0.0108% (inactive),
COCCOC(=O)c1[nH]c2c(c1C)C(=O)CC(c1ccco1)C2 (configuration not stated),,15.8 µM (active)
COC(=O)Cc1c(C)nc2nc(-c3ccc(C)cc3)[nH]n2c1=O,,6.31 µM (active)
COc1ccc(NC(=O)c2cc(-c3ccco3)nc3ccccc23)cc1S(=O)(=O)N1CCOCC1,,6.31 µM (active)
COc1cccc2cc(C(C)N(CCCN3CCOCC3)C(=O)Nc3ccccc3)oc12 (configuration not stated),1.88% (inactive),
O=S(=O)(c1ccc2nc(-c3ccco3)c(-c3ccco3)nc2c1)N1CCOCC1,,15.8 µM (active)
COc1ccccc1Nc1ccc2c(O)cc(S(=O)(=O)O)cc2c1,,3.16 µM (active)
O=C(Nc1cc(S(=O)(=O)N2CCOCC2)ccc1O)c1ccc(NS(=O)(=O)c2ccc(Cl)s2)cc1,,20 µM (active)
Cc1ccc(S(=O)c2ccc(NC(=O)C3CC3)cc2C#N)cc1 (configuration not stated),0.926% (inactive),
Cc1c(Cl)cccc1NC(=O)Cn1nnc(C(=O)NCc2cccs2)c1N,-10.6% (inactive),
c1ccc(-c2cc3nc(NCC4CC4)nc(NCC4CCCCC4)c3s2)cc1,,20 µM (active)
O=S(=O)(Nc1ccccc1N1CCCCC1)c1ccc(Cl)s1,13.5% (inactive),
Cc1cc2ccccc2nc1SCC(=O)NC1CCCC1,3.8% (inactive),
O=C(NCC1CC1)c1ccc(Nc2nc3ccc(Br)cc3[nH]2)cc1,-15.7% (inactive),
FC(F)(F)C1=Nc2cccc3cccc(c23)N1,,3.98 µM (active)
CC(=O)Nc1ccc(NC(=S)Nc2ccc(Br)cc2)cc1,2.77% (inactive),
